According to the supplement of paper PMC10849652:
The full data set covers some 7,900 targets. This sample favours those with a hit. About 0.6% of all pairs of compound and target were hits. Unmarked numbers belong to inactive results.

compound: CC[C@H](C)N1C=C(C2=C(C=C(C=C21)C3=CN=C(C=C3)N4CCNCC4)C(=O)NCC5=C(C=C(NC5=O)C)C)C; experiment: log2 fold change, soluble protein after heating vs DMSO (PISA); higher = thermal stabilisation; K562 cells, 10 uM, 30 min; active = over 0.2 and 3.5 SD of the protein, either way, in both replicates (recomputed)
Outline: (§1)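 For each measurement, 10 μM compound was applied for 30 min to K562 cells at 2×10^6 cells/mL. Aliquots were heated for 3 min across 48°C-58°C, pooled, and extracted in PBS with 0.5% NP-40 at 4°C; the supernatant after 21,000xg for 90 min was soluble protein. This was quantified by TMTpro 16plex LC-MS/MS with channel sums equalised, and thermal stability was reported relative to control samples from duplicates, on a log2 fold-change scale.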

UniProt O15067, sequence (O15067 whole entry, looked up): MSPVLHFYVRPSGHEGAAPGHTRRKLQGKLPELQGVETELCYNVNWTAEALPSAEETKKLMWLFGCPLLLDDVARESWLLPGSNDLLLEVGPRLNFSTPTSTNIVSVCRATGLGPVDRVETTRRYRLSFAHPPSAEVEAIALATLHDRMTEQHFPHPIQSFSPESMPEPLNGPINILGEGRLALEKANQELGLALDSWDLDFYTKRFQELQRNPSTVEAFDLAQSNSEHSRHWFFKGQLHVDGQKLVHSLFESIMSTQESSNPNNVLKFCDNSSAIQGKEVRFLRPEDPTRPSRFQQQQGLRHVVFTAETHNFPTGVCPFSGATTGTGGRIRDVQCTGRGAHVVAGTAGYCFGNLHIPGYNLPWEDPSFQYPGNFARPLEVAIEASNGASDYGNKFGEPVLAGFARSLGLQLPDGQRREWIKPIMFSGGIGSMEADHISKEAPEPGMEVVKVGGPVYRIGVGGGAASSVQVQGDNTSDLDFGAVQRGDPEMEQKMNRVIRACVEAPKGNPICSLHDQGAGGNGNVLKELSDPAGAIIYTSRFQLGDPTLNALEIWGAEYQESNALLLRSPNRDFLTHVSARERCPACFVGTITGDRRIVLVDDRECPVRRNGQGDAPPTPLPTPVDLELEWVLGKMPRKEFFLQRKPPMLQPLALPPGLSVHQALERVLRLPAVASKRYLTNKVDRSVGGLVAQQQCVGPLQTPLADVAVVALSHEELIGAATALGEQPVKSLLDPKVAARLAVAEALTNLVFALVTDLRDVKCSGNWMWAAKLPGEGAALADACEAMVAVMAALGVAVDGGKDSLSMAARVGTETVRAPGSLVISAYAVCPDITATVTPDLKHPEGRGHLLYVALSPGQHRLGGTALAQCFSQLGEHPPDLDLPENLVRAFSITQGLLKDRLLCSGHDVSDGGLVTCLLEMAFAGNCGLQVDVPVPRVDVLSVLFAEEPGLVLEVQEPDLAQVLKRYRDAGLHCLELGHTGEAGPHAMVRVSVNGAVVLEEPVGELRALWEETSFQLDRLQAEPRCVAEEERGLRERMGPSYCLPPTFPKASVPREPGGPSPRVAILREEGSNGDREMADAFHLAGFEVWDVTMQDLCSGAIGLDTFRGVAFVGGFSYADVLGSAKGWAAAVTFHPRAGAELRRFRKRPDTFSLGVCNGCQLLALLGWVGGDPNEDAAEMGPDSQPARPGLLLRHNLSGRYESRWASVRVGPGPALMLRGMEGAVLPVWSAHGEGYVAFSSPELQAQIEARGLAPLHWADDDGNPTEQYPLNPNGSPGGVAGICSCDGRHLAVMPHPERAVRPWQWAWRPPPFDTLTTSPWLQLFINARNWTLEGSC
UniProt Q9Y2Y1, sequence (Q9Y2Y1 whole entry, looked up): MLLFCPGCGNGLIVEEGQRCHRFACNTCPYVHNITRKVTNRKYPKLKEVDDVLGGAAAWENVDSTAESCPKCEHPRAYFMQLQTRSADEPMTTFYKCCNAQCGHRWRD
UniProt P14618, sequence (P14618 whole entry, looked up): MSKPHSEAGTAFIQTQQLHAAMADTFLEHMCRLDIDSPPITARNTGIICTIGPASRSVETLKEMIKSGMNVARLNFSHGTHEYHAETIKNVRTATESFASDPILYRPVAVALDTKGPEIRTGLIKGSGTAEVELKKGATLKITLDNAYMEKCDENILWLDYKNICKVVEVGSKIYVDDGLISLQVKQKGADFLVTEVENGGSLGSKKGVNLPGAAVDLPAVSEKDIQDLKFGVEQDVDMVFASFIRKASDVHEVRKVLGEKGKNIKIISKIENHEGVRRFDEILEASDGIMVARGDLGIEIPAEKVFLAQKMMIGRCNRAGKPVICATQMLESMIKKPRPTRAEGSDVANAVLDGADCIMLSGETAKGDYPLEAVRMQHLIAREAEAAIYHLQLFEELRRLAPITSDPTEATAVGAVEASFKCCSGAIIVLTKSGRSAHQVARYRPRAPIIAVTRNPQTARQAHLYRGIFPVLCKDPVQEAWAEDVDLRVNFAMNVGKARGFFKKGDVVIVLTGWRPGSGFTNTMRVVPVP
UniProt Q9Y3E5, sequence (Q9Y3E5 whole entry, looked up): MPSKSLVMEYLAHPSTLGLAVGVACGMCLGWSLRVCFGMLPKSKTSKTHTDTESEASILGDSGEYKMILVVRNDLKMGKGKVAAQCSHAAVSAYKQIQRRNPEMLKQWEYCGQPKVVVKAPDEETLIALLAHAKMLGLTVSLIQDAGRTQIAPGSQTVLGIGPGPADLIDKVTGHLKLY
UniProt Q10713, sequence (Q10713 whole entry, looked up): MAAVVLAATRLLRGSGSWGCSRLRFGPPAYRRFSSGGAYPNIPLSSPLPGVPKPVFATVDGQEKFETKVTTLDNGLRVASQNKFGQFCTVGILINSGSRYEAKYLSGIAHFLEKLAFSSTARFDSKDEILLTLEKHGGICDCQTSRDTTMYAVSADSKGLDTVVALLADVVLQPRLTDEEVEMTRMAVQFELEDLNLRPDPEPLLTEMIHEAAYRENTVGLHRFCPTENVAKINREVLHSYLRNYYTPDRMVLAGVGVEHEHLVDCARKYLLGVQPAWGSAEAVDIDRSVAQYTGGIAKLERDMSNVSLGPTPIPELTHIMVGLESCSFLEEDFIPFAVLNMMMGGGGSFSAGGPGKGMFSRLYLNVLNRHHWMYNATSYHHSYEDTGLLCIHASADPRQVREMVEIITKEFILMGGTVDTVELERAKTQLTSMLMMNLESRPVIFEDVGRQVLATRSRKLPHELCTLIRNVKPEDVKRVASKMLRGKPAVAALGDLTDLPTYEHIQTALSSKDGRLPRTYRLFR
UniProt O00408, sequence (O00408 whole entry, looked up): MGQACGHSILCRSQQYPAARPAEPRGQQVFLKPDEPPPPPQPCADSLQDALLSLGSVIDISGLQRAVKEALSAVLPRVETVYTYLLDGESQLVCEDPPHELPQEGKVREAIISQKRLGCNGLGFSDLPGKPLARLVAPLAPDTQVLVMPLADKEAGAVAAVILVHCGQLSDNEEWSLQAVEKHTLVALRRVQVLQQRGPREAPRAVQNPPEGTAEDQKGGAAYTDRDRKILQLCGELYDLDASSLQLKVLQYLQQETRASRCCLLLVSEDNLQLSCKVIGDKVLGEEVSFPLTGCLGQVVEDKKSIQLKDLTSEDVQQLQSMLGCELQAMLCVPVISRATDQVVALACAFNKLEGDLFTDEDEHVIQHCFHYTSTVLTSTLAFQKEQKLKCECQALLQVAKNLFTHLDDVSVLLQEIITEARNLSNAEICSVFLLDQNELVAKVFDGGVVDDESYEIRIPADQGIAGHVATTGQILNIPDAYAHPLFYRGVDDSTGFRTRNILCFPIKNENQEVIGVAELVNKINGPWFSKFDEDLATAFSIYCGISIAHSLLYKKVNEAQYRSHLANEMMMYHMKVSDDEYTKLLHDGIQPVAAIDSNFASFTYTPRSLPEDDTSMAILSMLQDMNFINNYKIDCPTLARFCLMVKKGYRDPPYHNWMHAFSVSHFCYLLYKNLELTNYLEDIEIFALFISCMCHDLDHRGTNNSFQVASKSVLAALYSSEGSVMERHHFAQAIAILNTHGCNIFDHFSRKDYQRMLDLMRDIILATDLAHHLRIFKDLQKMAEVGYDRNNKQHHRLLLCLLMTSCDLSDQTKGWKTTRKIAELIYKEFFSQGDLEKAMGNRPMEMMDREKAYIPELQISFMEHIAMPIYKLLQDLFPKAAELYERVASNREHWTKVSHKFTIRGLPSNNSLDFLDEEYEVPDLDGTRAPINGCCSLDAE
UniProt P51665, sequence (P51665 whole entry, looked up): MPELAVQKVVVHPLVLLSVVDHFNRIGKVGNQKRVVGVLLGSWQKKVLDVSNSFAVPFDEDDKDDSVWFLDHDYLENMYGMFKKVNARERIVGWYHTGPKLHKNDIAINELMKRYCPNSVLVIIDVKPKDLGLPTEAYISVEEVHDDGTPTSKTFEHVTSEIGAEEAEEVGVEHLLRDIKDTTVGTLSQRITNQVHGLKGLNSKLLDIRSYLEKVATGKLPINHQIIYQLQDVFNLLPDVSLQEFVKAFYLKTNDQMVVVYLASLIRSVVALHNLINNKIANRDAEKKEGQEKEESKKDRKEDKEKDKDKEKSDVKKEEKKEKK
UniProt Q13356, sequence (Q13356 whole entry, looked up): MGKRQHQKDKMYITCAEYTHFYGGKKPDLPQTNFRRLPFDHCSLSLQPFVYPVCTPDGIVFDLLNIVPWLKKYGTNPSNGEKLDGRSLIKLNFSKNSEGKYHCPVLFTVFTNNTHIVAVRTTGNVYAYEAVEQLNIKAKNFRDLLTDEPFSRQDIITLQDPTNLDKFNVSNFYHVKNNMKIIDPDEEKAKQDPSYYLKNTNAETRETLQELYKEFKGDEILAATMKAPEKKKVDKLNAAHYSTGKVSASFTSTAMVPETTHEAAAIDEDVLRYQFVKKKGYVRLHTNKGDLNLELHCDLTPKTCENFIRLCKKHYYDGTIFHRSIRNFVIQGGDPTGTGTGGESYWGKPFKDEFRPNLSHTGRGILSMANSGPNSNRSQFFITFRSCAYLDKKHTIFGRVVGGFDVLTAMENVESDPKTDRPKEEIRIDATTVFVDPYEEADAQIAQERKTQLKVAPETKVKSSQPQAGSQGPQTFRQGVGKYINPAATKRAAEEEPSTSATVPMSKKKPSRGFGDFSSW
UniProt Q96A00, sequence (Q96A00 whole entry, looked up): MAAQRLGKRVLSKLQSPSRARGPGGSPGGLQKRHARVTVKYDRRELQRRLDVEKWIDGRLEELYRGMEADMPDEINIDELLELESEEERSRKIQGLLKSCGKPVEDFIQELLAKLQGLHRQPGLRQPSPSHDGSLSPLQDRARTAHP
UniProt Q9Y478, sequence (Q9Y478 whole entry, looked up): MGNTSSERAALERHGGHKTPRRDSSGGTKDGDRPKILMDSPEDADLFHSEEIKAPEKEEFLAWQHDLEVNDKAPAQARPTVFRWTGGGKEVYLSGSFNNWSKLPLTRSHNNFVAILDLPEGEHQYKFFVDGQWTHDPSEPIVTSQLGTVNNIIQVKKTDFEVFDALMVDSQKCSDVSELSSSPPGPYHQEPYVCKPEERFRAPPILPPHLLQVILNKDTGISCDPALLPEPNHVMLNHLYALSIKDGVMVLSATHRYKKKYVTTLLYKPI

Row | Target | log2 fold change
1 | POLR2M (UniProt P0CAP2) | 0.013
2 | PCID2 (UniProt Q5JVF3) | 0.072
3 | PMPCA (UniProt Q10713) | 0.021
4 | POLA1 (UniProt P09884) | 0.059
5 | PDE2A (UniProt O00408) | 0.016
6 | PDCD4 (UniProt Q53EL6) | -0.013
7 | PURA (UniProt Q00577) | -0.087
8 | PPP1R14A (UniProt Q96A00) | 0
9 | PMM2 (UniProt O15305) | 0.026
10 | PTRH2 (UniProt Q9Y3E5) | 0.013
11 | PPP2R5E (UniProt Q16537) | -0.025
12 | PFAS (UniProt O15067) | 0.113
13 | PPP2R5A (UniProt Q15172) | 0.097
14 | PHKG2 (UniProt P15735) | 0.054
15 | PKM (UniProt P14618) | -0.035
16 | PSMD12 (UniProt O00232) | 0.02
17 | PRKAR1B (UniProt P31321) | -0.067
18 | POLR2K (UniProt P53803) | -0.05
19 | PLCB3 (UniProt Q01970) | 0.044

Row | Target | log2 fold change
20 | PLIN2 (UniProt Q99541) | -0.102
21 | POTEI (UniProt P0CG38) | -0.043
22 | PTP4A1 (UniProt Q93096) | 0.036
23 | PI4K2A (UniProt Q9BTU6) | 0.009
24 | POLR3K (UniProt Q9Y2Y1) | -0.018
25 | PEX16 isoform 2 (UniProt Q9Y5Y5) | -0.013
26 | PIGT (UniProt Q969N2) | 0.035
27 | PRKAA1 isoform 2 (UniProt Q13131) | 0.04
28 | PTRHD1 (UniProt Q6GMV3) | -0.028
29 | PPIL2 (UniProt Q13356) | 0.159
30 | PEX13 (UniProt Q92968) | -0.038
31 | PSMD2 (UniProt Q13200) | -0.009
32 | PPID (UniProt Q08752) | 0.132
33 | POLD1 (UniProt P28340) | 0.053
34 | PDCD2L (UniProt Q9BRP1) | 0.017
35 | PRKAB1 (UniProt Q9Y478) | 0.045
36 | PSMD7 (UniProt P51665) | 0
37 | PYGL (UniProt P06737) | 0.008

compound: CC[C@H](C)[C@@H](C(=O)N[C@@H]([C@@H](C)O)C(=O)N[C@@H](CC(C)C)C(=O)[C@]1(CO1)C)NC(=O)[C@H]([C@@H](C)CC)N(C)C(=O)C [epoxomicin]; experiment: as above
Outline: as §1

Row | Target | log2 fold change
38 | POLR2M (UniProt P0CAP2) | -0.018
39 | PCID2 (UniProt Q5JVF3) | 0.027
40 | PMPCA (UniProt Q10713) | 0.029
41 | POLA1 (UniProt P09884) | 0.045
42 | PDE2A (UniProt O00408) | -0.087
43 | PDCD4 (UniProt Q53EL6) | 0.055
44 | PURA (UniProt Q00577) | -0.197
45 | PPP1R14A (UniProt Q96A00) | 0.058
46 | PMM2 (UniProt O15305) | -0.021
47 | PTRH2 (UniProt Q9Y3E5) | -0.018
48 | PPP2R5E (UniProt Q16537) | -0.034
49 | PFAS (UniProt O15067) | -0.016
50 | PPP2R5A (UniProt Q15172) | 0.067
51 | PHKG2 (UniProt P15735) | -0.004
52 | PKM (UniProt P14618) | 0.001
53 | PSMD12 (UniProt O00232) | -0.278
54 | PRKAR1B (UniProt P31321) | -0.063
55 | POLR2K (UniProt P53803) | -0.032
56 | PLCB3 (UniProt Q01970) | 0.009

Row | Target | log2 fold change
57 | PLIN2 (UniProt Q99541) | 0.153
58 | POTEI (UniProt P0CG38) | -0.039
59 | PTP4A1 (UniProt Q93096) | 0.065
60 | PI4K2A (UniProt Q9BTU6) | 0.027
61 | POLR3K (UniProt Q9Y2Y1) | 0.067
62 | PEX16 isoform 2 (UniProt Q9Y5Y5) | -0.024
63 | PIGT (UniProt Q969N2) | -0.011
64 | PRKAA1 isoform 2 (UniProt Q13131) | 0.017
65 | PTRHD1 (UniProt Q6GMV3) | 0.415 (active)
66 | PPIL2 (UniProt Q13356) | 0.142
67 | PEX13 (UniProt Q92968) | -0.009
68 | PSMD2 (UniProt Q13200) | -0.365 (active)
69 | PPID (UniProt Q08752) | 0.026
70 | POLD1 (UniProt P28340) | 0.123
71 | PDCD2L (UniProt Q9BRP1) | 0.07
72 | PRKAB1 (UniProt Q9Y478) | 0.055
73 | PSMD7 (UniProt P51665) | -0.236
74 | PYGL (UniProt P06737) | -0.02
